Data from PubChem BioAssay.
Active and inactive are the calls of the source.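 The calls were made as follows: active = viability loss from added drug above about 55%, and viability with drug at most 40%, in both replicates (limit read from the data, passing the limit was not always enough); inconclusive = both conditions met in only one replicate; inactive = neither replicate meets both conditions.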

Experiment: reversal of MRP1-mediated doxorubicin resistance, pilot screen, H69AR cells, doxorubicin co-treatment (AID 601)
Details: H69AR cells + 2 uM doxorubicin, CellTiter-Glo, 72 h; at 10 µM; stronger effect = higher value

Which differential viability (reversal) does the source give for O=S(=O)(c1ccc2ccccc2c1)N1CCCCC1 here?
Its differential viability (reversal) is 5.72% (inactive).

With C=CCn1c(CC#N)nnc1N1CCOCC1 as the molecule, how does the differential viability (reversal) read?
The differential viability (reversal) was 19.4% (inactive).

For COc1ccc(OC)c(C2=NOC(C(=O)Nc3cccnc3)C2)c1 (stereo not drawn), which differential viability (reversal) is on record?
Its differential viability (reversal) is 5.72% (inactive).

Same assay, conditions: H69AR cells + 2 uM doxorubicin, CellTiter-Glo, 72 h; measured here: viability with 2 uM doxorubicin; at 10 µM; stronger effect = lower value

With CCn1c(SCC(=O)Nc2nnc(C)s2)nnc1-c1ccncc1 as the molecule, how does the viability read?
The viability was 91.4%.

Which viability does the source give for O=C1CN(Cc2ccccc2)C(=NCc2ccco2)S1 here?
Its viability is 81.8%.

With COc1ccc(NC(=O)c2cc(C(C)C)on2)c(OC)c1 as the molecule, how does the viability read?
Its viability is 90.6%.

With COc1ccc(N2CCN(CCCNC(=O)C3(S(=O)(=O)c4ccc(Cl)cc4)CC3)CC2)cc1 as the molecule, how does the viability read?
The viability was 96.1%.

Which viability does the source give for O=c1oc2ccccc2c2c1ncn2-c1ccccc1 here?
Its viability is 97.7%.

For O=C(Cn1ncc2ccccc21)N1CCN(c2cccc(C(F)(F)F)c2)CC1, which viability is on record?
Its viability is 94.1%.

Which viability does the source give for O=C(NCc1ccccn1)c1cccs1 here?
The viability was 92.8%.

For O=C(NC1CCCC1)C1CC1c1ccccc1 (stereo not drawn), which viability is on record?
The viability was 101%.

Which viability does the source give for CCNc1nc(N2CCOCC2)nc(N(c2ccccc2)c2ccccc2)n1 here?
The viability was 79.4%.

Which viability does the source give for Cc1ccc(S(=O)(=O)N(C)Cc2cc3ccccc3[nH]c2=O)cc1 here?
Its viability is 87.9%.

For COc1ccc(S(=O)(=O)N2CCN(CC(=O)Nc3ccc(C)c(F)c3)CC2)cc1, which viability is on record?
Its viability is 51.4%.

For CC(C)(C)C(=O)/C=C(\N)c1ccccn1, which viability is on record?
The viability was 97.8%.

Which viability does the source give for O=c1c2cc(N3CCOCC3)ccc2[nH]c(=S)n1CCCN1CCCCC1 here?
Its viability is 91.2%.

For O=C(CC1CCS(=O)(=O)C1)Nc1ccc[nH]c1=O (stereo not drawn), which viability is on record?
Its viability is 92.3%.

Which viability does the source give for CCC(=O)c1ccc(OC(=O)c2ccc(Br)o2)cc1 here?
Its viability is 99.9%.

For CC1CCN(CCn2c(=S)[nH]c3ncccc3c2=O)CC1, which viability is on record?
The viability was 93.9%.

Which viability does the source give for CC(C)CC(=O)CN1C(=O)C2(OCCO2)c2ccccc21 here?
Its viability is 95.8%.

For CS(=O)(=O)c1ccc2nc(NC(=O)CCC(=O)c3cccs3)sc2c1, which viability is on record?
Its viability is 74.2%.

For O=S(=O)(NCc1cn2ccsc2n1)c1ccc2c(c1)OCCO2, which viability is on record?
The viability was 95.5%.

With CC1(CC(=O)O)C(=O)N=C2C=CC=CN21 (stereo not drawn) as the molecule, how does the viability read?
Its viability is 84.2%.

For CCN(CC)S(=O)(=O)c1cccc(-c2nnc(SCC(N)=O)n2CCc2ccccc2)c1, which viability is on record?
The viability was 84%.

For CC1(C)Cc2noc(N)c2C(C)(C)N1O, which viability is on record?
The viability was 80.8%.

For CCOc1ccc(Cc2nn[nH]n2)cc1, which viability is on record?
The viability was 96.3%.

With CC(C)NC(=O)CSc1nnc(-c2ccc(C(C)(C)C)cc2)n1C as the molecule, how does the viability read?
The viability was 91.4%.

For C=CCC(NCc1ccco1)c1ccc(OC)cc1OC (stereo not drawn), which viability is on record?
Its viability is 85.3%.

For CCN(c1cccc(C(F)(F)F)c1)S(=O)(=O)c1ccc2c(c1)CCN2C(=O)C1CC1, which viability is on record?
The viability was 82.9%.

For COc1ccc(OC)c(S(=O)(=O)N2CCC(C(=O)NCC3CCCO3)CC2)c1 (stereo not drawn), which viability is on record?
The viability was 90.2%.

With Cn1c(COc2ccc(Cl)cc2)nnc1SCC(=O)NC1CCCCC1 as the molecule, how does the viability read?
The viability was 94%.

Which viability does the source give for CCN(c1c(C)n(C)n(-c2ccccc2)c1=O)S(C)(=O)=O here?
Its viability is 88.7%.

Which viability does the source give for CCc1nc(N)c(C#N)c(-c2ccc(OC)c(OC)c2)c1C here?
The viability was 78.1%.

For CSCCC(NC(=O)c1occc1C)C(=O)O (stereo not drawn), which viability is on record?
The viability was 89.8%.

For Cc1cccc(N2CCN(S(=O)(=O)c3ccc4c(c3)CCC(=O)N4)CC2C)c1 (stereo not drawn), which viability is on record?
Its viability is 83.9%.

Which viability does the source give for c1cnn(-c2cc(N3CCOCC3)ncn2)c1 here?
The viability was 85.5%.

Which viability does the source give for Cc1cccc(NC(=O)COc2ccc(Br)cc2)n1 here?
The viability was 92.4%.

With CCOC(=O)c1ccc(-c2c(C(=O)OCC)oc3cc(O)c(CC)cc3c2=O)o1 as the molecule, how does the viability read?
The viability was 103%.

For CC(C)NC(=O)CSCc1ccccc1Cl, which viability is on record?
Its viability is 76.8%.

Which viability does the source give for O=C(CSc1n[nH]c(-c2cccs2)n1)N1CCN(S(=O)(=O)c2ccccc2)CC1 here?
Its viability is 106%.

With O=S(=O)(c1ccc2ccccc2c1)N1CCCCC1 as the molecule, how does the viability read?
The viability was 75.1%.

With C=CCn1c(CC#N)nnc1N1CCOCC1 as the molecule, how does the viability read?
Its viability is 89.5%.

With COc1ccc(OC)c(C2=NOC(C(=O)Nc3cccnc3)C2)c1 (stereo not drawn) as the molecule, how does the viability read?
Its viability is 83.2%.
